Assay results published in the supplement of paper PMC8975748.
Structures can show the parent of a compound that is named as a salt. ± gives the standard deviation of the averaged measurements.

Key:
[1] = tested on: Saccharomyces cerevisiae BY4741 SeMeCo community; assay: z-score of prototroph abundance vs DMSO median; higher = larger share of this subpopulation than in DMSO controls; settings: 10 µM; 24 h; SM minimal medium; subpopulation (auxotrophy): Prototroph
Method in brief: (§1)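 Automated confocal microscopy of paraformaldehyde-fixed cells was used to follow a Saccharomyces cerevisiae BY4741 community carrying four plasmids, each restoring one auxotrophy and encoding a distinct fluorescent protein. The community was pre-grown overnight to OD600 1.0, diluted to 0.3, and added at 70 µl to 384-well plates acoustically predosed with library drugs (10 µM final) for 24 h of growth in minimal SM medium. Single-auxotroph fluorescent strains set thresholds and autofluorescence correction, and each subpopulation's abundance was scored as a z-score against the vehicle-well median.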

[2] = tested on: Saccharomyces cerevisiae BY4741 SeMeCo community; assay: z-score of subpopulation abundance vs DMSO median, subpopulation auxotrophic for M; higher = larger share of this subpopulation than in DMSO controls; settings: 10 µM; 24 h; SM minimal medium; subpopulation (auxotrophy): M
Method in brief: as §1

[3] = tested on: Saccharomyces cerevisiae BY4741 SeMeCo community; assay: z-score of subpopulation abundance vs DMSO median, subpopulation auxotrophic for L; higher = larger share of this subpopulation than in DMSO controls; settings: 10 µM; 24 h; SM minimal medium; subpopulation (auxotrophy): L
Method in brief: as §1

[4] = tested on: Saccharomyces cerevisiae BY4741 SeMeCo community; assay: z-score of subpopulation abundance vs DMSO median, subpopulation auxotrophic for U; higher = larger share of this subpopulation than in DMSO controls; settings: 10 µM; 24 h; SM minimal medium; subpopulation (auxotrophy): U
Method in brief: as §1

[5] = tested on: Saccharomyces cerevisiae BY4741 SeMeCo community; assay: z-score of subpopulation abundance vs DMSO median, subpopulation auxotrophic for H; higher = larger share of this subpopulation than in DMSO controls; settings: 10 µM; 24 h; SM minimal medium; subpopulation (auxotrophy): H
Method in brief: as §1

[6] = tested on: Saccharomyces cerevisiae BY4741 SeMeCo community; assay: z-score of subpopulation abundance vs DMSO median, subpopulation auxotrophic for LU; higher = larger share of this subpopulation than in DMSO controls; settings: 10 µM; 24 h; SM minimal medium; subpopulation (auxotrophy): LU
Method in brief: as §1

[7] = tested on: Saccharomyces cerevisiae BY4741 SeMeCo community; assay: z-score of subpopulation abundance vs DMSO median, subpopulation auxotrophic for LM; higher = larger share of this subpopulation than in DMSO controls; settings: 10 µM; 24 h; SM minimal medium; subpopulation (auxotrophy): LM
Method in brief: as §1

[8] = tested on: Saccharomyces cerevisiae BY4741 SeMeCo community; assay: z-score of subpopulation abundance vs DMSO median, subpopulation auxotrophic for UM; higher = larger share of this subpopulation than in DMSO controls; settings: 10 µM; 24 h; SM minimal medium; subpopulation (auxotrophy): UM
Method in brief: as §1

[9] = tested on: Saccharomyces cerevisiae BY4741 SeMeCo community; assay: z-score of subpopulation abundance vs DMSO median, subpopulation auxotrophic for HLU; higher = larger share of this subpopulation than in DMSO controls; settings: 10 µM; 24 h; SM minimal medium; subpopulation (auxotrophy): HLU
Method in brief: as §1

[10] = tested on: Saccharomyces cerevisiae BY4741 SeMeCo community; assay: z-score of subpopulation abundance vs DMSO median, subpopulation auxotrophic for HLM; higher = larger share of this subpopulation than in DMSO controls; settings: 10 µM; 24 h; SM minimal medium; subpopulation (auxotrophy): HLM
Method in brief: as §1

[11] = tested on: Saccharomyces cerevisiae BY4741 SeMeCo community; assay: z-score of subpopulation abundance vs DMSO median, subpopulation auxotrophic for HUM; higher = larger share of this subpopulation than in DMSO controls; settings: 10 µM; 24 h; SM minimal medium; subpopulation (auxotrophy): HUM
Method in brief: as §1

[12] = tested on: Saccharomyces cerevisiae BY4741 SeMeCo community; assay: z-score of subpopulation abundance vs DMSO median, subpopulation auxotrophic for LUM; higher = larger share of this subpopulation than in DMSO controls; settings: 10 µM; 24 h; SM minimal medium; subpopulation (auxotrophy): LUM
Method in brief: as §1

[13] = tested on: Saccharomyces cerevisiae BY4741 SeMeCo community; assay: z-score of subpopulation abundance vs DMSO median, subpopulation auxotrophic for HLUM; higher = larger share of this subpopulation than in DMSO controls; settings: 10 µM; 24 h; SM minimal medium; subpopulation (auxotrophy): HLUM
Method in brief: as §1

[14] = tested on: Saccharomyces cerevisiae BY4741 SeMeCo community; assay: z-score of subpopulation abundance vs DMSO median, subpopulation auxotrophic for HM; higher = larger share of this subpopulation than in DMSO controls; settings: 10 µM; 24 h; SM minimal medium; subpopulation (auxotrophy): HM
Method in brief: as §1

[15] = tested on: Saccharomyces cerevisiae BY4741 SeMeCo community; assay: z-score of subpopulation abundance vs DMSO median, subpopulation auxotrophic for HU; higher = larger share of this subpopulation than in DMSO controls; settings: 10 µM; 24 h; SM minimal medium; subpopulation (auxotrophy): HU
Method in brief: as §1

[16] = tested on: Saccharomyces cerevisiae BY4741 SeMeCo community; assay: z-score of subpopulation abundance vs DMSO median, subpopulation auxotrophic for HL; higher = larger share of this subpopulation than in DMSO controls; settings: 10 µM; 24 h; SM minimal medium; subpopulation (auxotrophy): HL
Method in brief: as §1

[17] = tested on: Saccharomyces cerevisiae BY4741 SeMeCo community; assay: mean cell size (pixel area) (pixels); higher = larger cells; settings: 10 µM; 24 h; SM minimal medium
Method in brief: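 A Saccharomyces cerevisiae BY4741 community carrying four plasmids, each with a fluorescent marker and each complementing one auxotrophy, was exposed for 24 h to drug at a final 10 µM in SM medium in acoustically predosed 384-well plates. The overnight preculture (OD600 = 1.0) was diluted to OD600 = 0.3 before 70 µl was added per well. Cells were then fixed with paraformaldehyde, imaged by automated confocal microscopy and analysed in Harmony to derive mean cell pixel area per well, averaged over 3 replicates. Same SeMeCo high-content imaging drug screen: Selleck FDA-approved drugs at 10 µM, 24 h in SM medium, 384-well plates, 3 replicates.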

| Structure (SMILES) | z-score of prototroph abundance [1] | z-score of subpopulation abundance [2] | z-score of subpopulation abundance [3] | z-score of subpopulation abundance [4] | z-score of subpopulation abundance [5] | z-score of subpopulation abundance [6] | z-score of subpopulation abundance [7] | z-score of subpopulation abundance [8] | z-score of subpopulation abundance [9] | z-score of subpopulation abundance [10] | z-score of subpopulation abundance [11] | z-score of subpopulation abundance [12] | z-score of subpopulation abundance [13] | z-score of subpopulation abundance [14] | z-score of subpopulation abundance [15] | z-score of subpopulation abundance [16] | mean cell size [17] |
| --- | --- | --- | --- | --- | --- | --- | --- | --- | --- | --- | --- | --- | --- | --- | --- | --- | --- |
| CN(C)CC/C=C1/c2ccccc2Sc2ccc(Cl)cc21 [Chlorprothixene] | 0.08 | 0.73 | -0.89 | 0.62 | -1 | -0.59 | 0.18 | 0.34 | -0.48 | -0.36 | -0.32 | -0.1 | -0.55 | – | – | – | – |
| COc1cccc(CCc2ccccc2OCC(CN(C)C)OC(=O)CCC(=O)O)c1 (configuration not stated) [Sarpogrelate hydrochloride] | 0.79 | -0.54 | -0.31 | -0.21 | -0.59 | -0.09 | – | 0.14 | -0.99 | -0.89 | -0.04 | -0.21 | -0.48 | -0.54 | -0.27 | -0.5 | – |
| CNCCCC1c2ccccc2C=Cc2ccccc21 [Protriptyline hydrochloride] | -0.57 | -0.4 | -0.45 | 0.84 | 0.19 | 0.57 | -0.93 | 0.52 | 0.54 | -0.07 | – | 0.28 | -0.01 | -0.42 | 0.37 | 0.25 | 12.4 ± 0.15 |
| Clc1ccc(COC(Cn2ccnc2)c2ccc(Cl)cc2Cl)cc1 (configuration not stated) [Econazole nitrate] | – | -2.24 | -3.48 | 3.05 | 15.7 | 1.14 | -1.64 | 10.3 | 6.46 | 10.7 | 6.6 | 1.67 | – | – | 12.4 | 5.56 | – |
| C[C@]1(Cn2ccnn2)[C@H](C(=O)O)N2C(=O)C[C@H]2S1(=O)=O [Tazobactam] | -0.17 | -0.32 | -0.56 | – | -1.1 | 0.66 | – | 0.66 | 0.12 | -0.56 | -0.01 | 0.22 | 0.69 | -0.74 | 0.31 | -0.38 | – |
| CC(C)COc1ccc(CNC(=O)N(Cc2ccc(F)cc2)C2CCN(C)CC2)cc1 [Pimavanserin] | -0.05 | 1.1 | -1.18 | 0.22 | -0.39 | 0.32 | -0.48 | -0.58 | -0.54 | 0.27 | – | -0.56 | -0.3 | -0.22 | 1.4 | 0.41 | 12.4 ± 0.25 |
| CC1(C)[C@H](C(=O)O)N2C(=O)C[C@H]2S1(=O)=O [Sulbactam] | 0.75 | 0.57 | 0.57 | -0.63 | – | -0.53 | 1.07 | -0.39 | -0.86 | -1.04 | – | -0.1 | -0.44 | -0.43 | -0.07 | -0.53 | 12.3 ± 0.16 |
